Measurements from PubChem BioAssay (NCATS).
Records with an inconclusive call do not appear. Active and inactive are the calls of the source. The call rests on the fitted dose curve; in most records, active means well fitted inhibition curve with a large enough effect; inconclusive means small, poorly fitted or top-dose-only effect; inactive means flat fitted curve, though single readings scatter.

molecular target: Calcium and integrin-binding protein 1 (Homo sapiens) (UniProt Q99828); assay: Primary qHTS for Identification of Calcium Integrin Binding Protein 1 (CIB1) Competitor (AID 1508620); settings: CIB1-GST / FITC-alphaIIb peptide fluorescence polarization; series mostly up to 114 µM; activity change, negative = inhibition: at the top concentration; further: top concentration of the series differs between compounds
Procedure, shortened: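 Fluorescence polarization competition: GST-tagged CIB1 (1 uM final) preincubated with compound 15 min at room temperature, then FITC-labelled alphaIIb peptide (100 nM final) added. After 15 min at room temperature, polarization read at Ex 480/Em 540.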
On the % scale 0 is the no-effect control and ±100 the full control effect.

Sequence of Calcium and integrin-binding protein 1 (Homo sapiens) (Q99828 whole entry, looked up): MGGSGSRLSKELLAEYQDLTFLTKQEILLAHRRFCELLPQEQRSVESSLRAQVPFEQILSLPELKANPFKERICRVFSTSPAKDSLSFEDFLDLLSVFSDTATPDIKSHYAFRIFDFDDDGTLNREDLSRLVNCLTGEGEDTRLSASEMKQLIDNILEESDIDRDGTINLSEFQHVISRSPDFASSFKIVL

SMILES	activity change, negative = inhibition	Potency
O=C(Nc1ccc2ccccc2c1)Nc1nnc(C2CCCCC2)s1	4.45% (inactive)	
Cc1csc(CNc2ncnc3ccc(-c4ccco4)cc23)c1	2.36% (inactive)	
COc1cc2c(s1)c1cnn(Cc3ccccc3F)c(=O)c1n2C	5.29% (inactive)	
O=S(=O)(Nc1ccccc1)c1ccc(NCc2cccc(Cl)c2O)cc1	-18.9% (inactive)	
COc1cc(Nc2nc(-c3ccncc3)nc3ccccc23)ccc1NS(C)(=O)=O	2.02% (inactive)	
COc1ccc(C2c3c(ncn(CCN4CCOCC4)c3=N)Oc3ccc4ccccc4c32)cc1 (stereo not given)	9.45% (inactive)	
N#Cc1nc(NCCO)nc(Nc2ccccc2)n1	9.11% (inactive)	
CC(=O)Nc1sc2c(c1C(=O)c1ccccc1)CCN(C(C)C)C2	-13.9% (inactive)	
COc1ccc(C)cc1NC(=O)C(OC(=O)CNC(=O)c1ccccc1)c1ccccc1 (stereo not given)	2.18% (inactive)	
O=C(Nc1ccc(-c2ccccc2)nc1)c1cccs1	2.18% (inactive)	
CC(=O)N1CCN(c2nc(-c3ccc(Br)cc3)cs2)CC1	3.15% (inactive)	
Cn1c2cc(Br)sc2c2cnn(Cc3ccc(F)cc3F)c(=O)c21	5.2% (inactive)	
Cc1ccc2nc3sc(C(=O)N4CCC(C(N)=O)CC4)cc3cc2c1	-0.511% (inactive)	
COc1ccc(C(=O)Nc2ccc(-c3nc4ccccc4[nH]3)cc2)cc1Br	2.69% (inactive)	
O=C(Nc1ccc2ccccc2c1)Nc1nnc(-c2ccccc2F)s1	7.05% (inactive)	
Cc1nc(SCC(=O)c2ccc(F)cc2)n[nH]1	-0.986% (inactive)	
Cc1cc(NS(=O)(=O)c2ccc(NC(=O)Cc3cccc(Cl)c3)cc2)no1	-13.8% (inactive)	
N#Cc1cccc(S(=O)(=O)N2CCN(S(=O)(=O)c3ccc4c(c3)OCCO4)CC2)c1	-4.35% (inactive)	
Cc1cc2c(s1)c1cnn(Cc3ccc4ccccc4c3)c(=O)c1n2C	1.5% (inactive)	
CCCCNC(=S)NCCCc1cnc[nH]1	1.6% (inactive)	

SMILES	activity change, negative = inhibition	Potency
O=C1OC(c2ccccc2)(c2ccccc2)N2CCN(C(=O)NCc3ccc(F)cc3)CC12 (stereo not given)	4.41% (inactive)	
Cc1ccc(C)c(SC2=NS(=O)(=O)c3ccccc32)c1	-1.12% (inactive)	
Cc1ccc(CNc2ccc(N3CCN(C)CC3)cc2)cc1	1.45% (inactive)	
O=C1Cc2cc(S(=O)(=O)N3CCN(c4ccc(Br)cc4)CC3)ccc2N1	0.193% [at 228 µM] (inactive)	
COc1ccc(NC(=O)CSc2nnc(-c3cccc(S(=O)(=O)N4CCCC4)c3)n2-c2ccccc2)cc1	4.81% (inactive)	
COc1cc(NC(=O)C(OC(=O)CNC(=O)c2ccccc2)c2ccccc2)cc(OC)c1 (stereo not given)	1.37% (inactive)	
c1ccc(OCc2nnc3ccc(-c4ccccc4)nn23)cc1	-1.4% (inactive)	
O=C1c2ccccc2C(=O)N1c1ccc2ncccc2c1	-0.611% (inactive)	
O=C(Cc1ccccc1)Nc1ncnc2c1C(c1ccccc1)c1c(ccc3ccccc13)O2 (stereo not given)	7.96% (inactive)	
Cc1cc(C(=O)Nc2ccc(NC(=O)Cc3ccc(Cl)c(Cl)c3)cc2)no1	5.17% (inactive)	
O=C(O)c1cccc(-n2cccc2/C=C2/C(=O)N(Cc3ccc(F)cc3)C(=O)N2Cc2ccc(F)cc2)c1	-17.3% (inactive)	
O=C(Cn1nc(-c2ccccc2)ccc1=O)NCCc1ccccc1	-0.404% (inactive)	
COc1cccc(C2c3c(ncn(-c4ccc(-c5ccccc5)cc4)c3=N)Oc3ccc4ccccc4c32)c1 (stereo not given)	10.8% (inactive)	
N#Cc1no[n+]([O-])c1-c1ccccc1	-2.19% (inactive)	
Cc1cc(C)nc(NC(=S)N2CCN(c3ncccc3C(F)(F)F)CC2)c1		inactive
COc1ccc(C2Nc3ccccc3C(=O)N2Cc2ccccc2C)cc1COc1ccc(NC(C)=O)cc1 (stereo not given)	4.5% (inactive)	
Cc1ccccc1C(=O)N1CCc2cc(-c3nc(NC(=O)CC4CCCCC4)sc3C)ccc21	4.03% (inactive)	
O=C1c2ccccc2C(=O)N1c1cccc2ncccc12	-0.712% (inactive)	
CCOc1ccc(CCNC(=O)c2ccc(C3(C(F)(F)F)N=N3)cc2)cc1OCC	1.3% (inactive)	
NC(=O)c1cccc(-c2noc(-c3ccccc3C(F)(F)F)n2)c1	-2.25% (inactive)	
